Bioassay records (PubChem BioAssay)
HEK cytotox: cytotoxic compounds in HEK 293 cells; HEK 293 viability, ATP luminescence (CellTiter-Glo), 48-72 h; Potency, µM (titrated, usually from 115 µM), without a hit: top-dose activity change, negative = cytotoxicity, usual class: inhibitors; 6.6% of 94,000 active; AID 1345083; also: % is scaled to controls: 0 for no effect and ±100 for the full control effect; nearly all actives have a fitted effect of over 60% in size
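250 HEK 293 cells/well; compound by pintool; incubated 48 or 72 hr at 37 degree Celsius; CellTiter-Glo added, 10 min RT, luminescence imaged.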
3T3 cytotox: kills NIH 3T3 cells | Potency, µM (highest dose often 96.7 µM), for the others: at the highest dose activity change, negative = cytotoxicity, hits mostly inhibitors | 4.3% of 94,000 active | NIH 3T3 viability, CellTiter-Glo ATP luminescence, 48-72 h; also: % is scaled to controls: 0 for no effect and ±100 for the full control effect; nearly all actives have a fitted effect of over 55% in size
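Cytotoxicity was measured by CellTiter-Glo ATP luminescence after 48 or 72 h compound exposure at 37 °C. Mouse NIH 3T3 fibroblasts were seeded at 400 cells/well and dosed by 23 nL pin transfer.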
FLuc inh: inhibitors of firefly (Photinus pyralis) luciferase. Potency, µM (doses to about 115 µM), hits mostly inhibitors. P08659. 2.5% of 76,000 active. purified P. pyralis luciferase, luminescence, biochemical; also: % is scaled to controls: 0 for no effect and ±100 for the full control effect; nearly all actives have a fitted effect of over 65% in size
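FLuc 10nM, D-luciferin 10uM, ATP 10uM, Mg acetate 10mM, Tris acetate pH 7.5, Tween/BSA; cpd qHTS; enzyme added last; CCD luminescence.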
NPR1 antag: antagonists of human natriuretic peptide receptor Npr1 | P16066 | 1.6% of 76,000 active | AID 1347048 | HEK293 hNpr1 GloSensor cGMP, ANP-stimulated luminescence | Potency, µM (series often up to 46.3 µM), without a hit: at the top dose activity change, negative = inhibition, most hits filed as inhibitors; calls by dose curve; also: % is scaled to controls: 0 for no effect and ±100 for the full control effect; nearly all actives have a fitted effect of over 60% in size
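Compound pre-incubated 30 min at room temperature on GloSensor-loaded HEK293 cells stably carrying hNpr1 and the pGS-40F cGMP biosensor. Stimulation uses hNppA at 0.1 nM final; luminescence is taken at baseline and 20 min post-agonist.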
NPR1 antag cnf: confirmation of human Npr1 natriuretic peptide receptor antagonists | shares compounds with NPR1 antag | HEK293 hNpr1 cGMP GloSensor luminescence, ANP-stimulated | Potency, µM (top dose mostly 57.6 µM), without a hit: top-dose activity change, negative = inhibition, most hits filed as inhibitors | 76% of 1,400 active | AID 1347044; calls by dose curve; also: nearly all actives have a fitted effect of over 70% in size
NPR2 antag: antagonizes human Npr2, subtype selectivity check. shares compounds with NPR1 antag. 67% of 1,400 active. HEK293 hNpr2 GloSensor cGMP luminescence, CNP-stimulated. Potency, µM (series often up to 57.6 µM), for inactives: at the top dose activity change, negative = inhibition, actives largely listed as inhibitors; calls by dose curve; also: nearly all actives have a fitted effect of over 70% in size
FLuc inh counter: FLuc enzyme inhibition, Npr1 counter-screen | shares compounds with NPR1 antag | purified FLuc enzyme, luminescence, Km substrate | Potency, µM (titrated, usually from 57.6 µM), for the others: top-dose activity change, negative = inhibition, actives largely listed as inhibitors | 0.7% of 1,400 active; also: series mostly up to about 58 µM; 0% is about no effect
GloSensor ctrl: control cell line activity, Npr1 antagonist counter-screen; shares compounds with NPR1 antag; HEK293 GloSensor cGMP, SNP-stimulated, luminescence; Potency, µM (top dose mostly 57.6 µM), inactives show at the top dose activity change, negative = inhibition, hits mostly inhibitors; 69% of 1,400 active; AID 1347051; calls by dose curve; also: % is scaled to controls: 0 for no effect and ±100 for the full control effect; nearly all actives have a fitted effect of over 70% in size
An asterisk follows results filed as active; [ ] = remark or other dose. Hits are enriched below; roughly 11% of the tested compounds scored in any of these assays. Unless noted, calls follow the shape of the dose curve; as a rule, active = well fitted curve in the direction sought with a large enough effect; inconclusive = small, poorly fitted or top-dose-only effect, or another doubt; inactive = no such curve, though single readings can be large; an effect the other way counts as inactive or inconclusive. Potency is read from the fitted curve at half-maximal effect.

Screening COc1ccc(OC)c(CN2CCNc3cnc(Nc4cccnc4)cc3C2)c1 returned HEK cytotox inconclusive, 3T3 cytotox inconclusive, FLuc inh inactive and NPR1 antag -14%[70.6 µM].
Screening COc1ccc(N2CCN(c3nc(C(=O)NCc4ccc(C)cc4)cs3)CC2)cc1 returned HEK cytotox 28µM*, 3T3 cytotox -22%, FLuc inh inactive, NPR1 antag 4.5µM*, NPR1 antag cnf 7.7µM*, NPR2 antag 11µM*, FLuc inh counter 1% and GloSensor ctrl 8.6µM*.
`O=C(c1ccc2[nH]ccc2c1)N1CCC2(CC1)N=C(c1ccc(Br)cc1)NO2` gave HEK cytotox inconclusive, 3T3 cytotox inconclusive, FLuc inh inactive, NPR1 antag 11µM*, NPR1 antag cnf 24µM*, NPR2 antag 14µM*, FLuc inh counter -10% and GloSensor ctrl 11µM*.
`O=C(NCc1ccc2c(c1)OCO2)c1nc(-c2cccc(C(F)(F)F)c2)c2ccccn12` gave HEK cytotox inconclusive, 3T3 cytotox -15%, FLuc inh inactive, NPR1 antag inconclusive, NPR1 antag cnf -21%, NPR2 antag -24%, FLuc inh counter 3% and GloSensor ctrl 0%.
For O=C(Nc1cccc2ccccc12)O[C@@H]1CO[C@H]2[C@@H]1OC[C@@H]2NC(=O)c1cccs1 the results were HEK cytotox inconclusive, 3T3 cytotox -40%[174 µM], FLuc inh inactive, NPR1 antag 22µM*, NPR1 antag cnf 35µM*, NPR2 antag inconclusive, FLuc inh counter -2%[86.2 µM] and GloSensor ctrl 31µM*.
O=C(Nc1ccc(Oc2ccccc2)cc1)O[C@@H]1CO[C@H]2[C@@H]1OC[C@@H]2NC(=O)c1ccc(C(F)(F)F)cc1 was read as HEK cytotox inconclusive, 3T3 cytotox inconclusive, FLuc inh inactive, NPR1 antag 11µM*, NPR1 antag cnf 22µM*, NPR2 antag 14µM*, FLuc inh counter -2% and GloSensor ctrl 15µM*.
CN(C)C(=O)c1cc(-c2ccccc2F)cc2c1OCCN2Cc1cccnc1 was read as HEK cytotox inconclusive, 3T3 cytotox -28%[138 µM], FLuc inh inactive, NPR1 antag -25%[70.6 µM], NPR1 antag cnf inconclusive, NPR2 antag -25%[86.2 µM], FLuc inh counter 1%[86.2 µM] and GloSensor ctrl -25%[86.2 µM].
`O=C(c1ccc(F)cc1Cl)N1CCC(n2cc(-c3nc(C4CC4)no3)nn2)C1` (stereo not given) gave HEK cytotox inconclusive, 3T3 cytotox inconclusive, FLuc inh inactive, NPR1 antag 16µM*, NPR1 antag cnf 27µM*, NPR2 antag inconclusive, FLuc inh counter -1% and GloSensor ctrl inconclusive.
`Cc1cccc(N2CCN(C(=O)CC3CCCCN(Cc4ccccc4)C3=O)CC2)c1` (stereo not given) gave HEK cytotox inconclusive, 3T3 cytotox inconclusive, FLuc inh inactive, NPR1 antag 13µM*, NPR1 antag cnf 19µM*, NPR2 antag 22µM*, FLuc inh counter -1% and GloSensor ctrl 22µM*.
For Cc1ccc(-c2cnc([C@@H]3COCCN3Cc3ccccc3F)[nH]2)cc1 the results were HEK cytotox inconclusive, 3T3 cytotox inconclusive, FLuc inh inactive and NPR1 antag -17%[70.6 µM].
Screening COC(=O)C1=C(C)N=C2SC=C(CC(=O)NCc3cccc(F)c3)N2C1c1ccccc1 (stereo not given) returned HEK cytotox inconclusive, 3T3 cytotox inconclusive, FLuc inh inactive and NPR1 antag -15%.
`COCCN1C(=O)N(Cc2cccc3ccccc23)C(=O)C12CCN(Cc1cn(C)nc1C)CC2` gave HEK cytotox -28%, 3T3 cytotox -14%, FLuc inh inactive and NPR1 antag 3%.
